Assay outcomes deposited in PubChem BioAssay by Johns Hopkins Ion Channel Center.
CHT inh: human CHT choline transport inhibition; Q9GZV3; CHT-expressing cells, membrane potential dye, choline response; active compounds read low; B-score at 10 µM; 0.86% of 310,000 active; AID 488975;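 active = B-score over 3 SD under the library average, and starting fluorescence ratio not unusually high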;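 note: choline stimulus applied at its EC90 after an EC20 pre-addition; B-score computed on integrated fluorescence ratio after choline addition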
Target sequence (Q9GZV3 whole entry, looked up): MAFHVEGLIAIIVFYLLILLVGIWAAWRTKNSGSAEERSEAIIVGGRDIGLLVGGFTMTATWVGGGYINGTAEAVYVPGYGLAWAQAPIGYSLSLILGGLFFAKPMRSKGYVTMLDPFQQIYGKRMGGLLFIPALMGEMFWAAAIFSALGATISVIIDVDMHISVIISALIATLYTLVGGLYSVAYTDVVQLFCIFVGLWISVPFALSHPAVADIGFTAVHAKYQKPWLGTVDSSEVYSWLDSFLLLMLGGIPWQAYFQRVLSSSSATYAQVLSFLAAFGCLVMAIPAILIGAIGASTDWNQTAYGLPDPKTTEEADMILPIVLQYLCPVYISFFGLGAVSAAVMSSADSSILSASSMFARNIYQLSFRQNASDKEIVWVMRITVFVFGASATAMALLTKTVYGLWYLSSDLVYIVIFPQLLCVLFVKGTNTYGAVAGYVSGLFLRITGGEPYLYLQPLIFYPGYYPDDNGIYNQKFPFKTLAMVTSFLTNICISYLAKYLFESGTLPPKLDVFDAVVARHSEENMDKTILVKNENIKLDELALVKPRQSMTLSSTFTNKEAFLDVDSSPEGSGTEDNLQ
ANO1 block: mouse TMEM16A channel inhibition, primary screen | AID 588511 | normalized B-score (activity score, 25-100; higher = stronger inhibition) at 10 µM | 1.2% of 310,000 active | Q8BHY3 | HEK293 TMEM16A/YFP iodide influx fluorescence, ionomycin;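 active = ratio plate-corrected score three or more library SD toward inhibition, starting fluorescence score within five deviations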;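 note: score derived from kinetic fluorescence span divided by baseline fluorescence per well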
ANO1 activ: activates or potentiates the mouse TMEM16A chloride channel | Q8BHY3 | HEK293 TMEM16A/YFP-H148Q/I152L, iodide quench fluorescence; active compounds read low | B-score at 10 µM | 0.3% of 340,000 active;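 active = fluorescence-ratio B-score plate-corrected deviation score at least 3 library SD below zero, with starting fluorescence score within 5 deviations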;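 note: channel opened by trigger with iodide after compound preincubation; score built on the fluorescence ratio of max minus min over baseline; more negative score means more quench and so TMEM16A activation or potentiation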
CHT PAM: allosteric activators of human choline transporter CHT. Q9GZV3. CHT-expressing cells, membrane potential dye, choline EC20; active compounds read high; LV-AA mutant CHT in HEK293 cells. B-score at 10 µM. 0.49% of 310,000 active;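 active = initial fluorescence not abnormally high and integrated response B-score, plate-corrected, over 3 SD above library mean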
An asterisk follows results filed as active. Shown are actives, neighbours in structure and some others; about 2.3% of the full set was active somewhere.

Screening N/C(=N\OC(=O)COc1ccc(Cl)cc1Br)c1ccncc1 returned ANO1 activ -39.1*.
O=C1/C(=C\c2cccc([N+](=O)[O-])c2O)SC(=S)N1Cc1ccccc1 was read as CHT inh -8.39*, ANO1 block 100*, ANO1 activ inactive and CHT PAM inactive.
CCN(CC)CCOC(=O)c1ccc(Cl)cc1Cl was read as CHT inh inactive, ANO1 block inactive, ANO1 activ inactive and CHT PAM inactive.
For O=C(NCc1ccc(Cl)cc1)c1cccc(NC2=NC3CS(=O)(=O)CC3S2)c1 (centres undefined) the results were CHT inh inactive, ANO1 block inactive, ANO1 activ inactive and CHT PAM inactive.
`CC(C)(C)NC(=O)Cn1c(SCC(=O)NC2CC2)nc2ccccc21` gave CHT inh inactive, ANO1 block inactive, ANO1 activ inactive and CHT PAM inactive.
Screening CC(C)c1ccc(NC(=O)C2C3C=CC4(CN(CCCN5CCOCC5)C(=O)C24)O3)cc1 (centres undefined) returned CHT inh inactive, ANO1 block inactive, ANO1 activ inactive and CHT PAM inactive.
For Cc1ccccc1-c1nc(CN2CCC(C(=O)NCCN3CCOCC3)CC2)c(C)o1 the results were CHT inh inactive, ANO1 block inactive, ANO1 activ inactive and CHT PAM inactive.
Screening OC[C@H]1O[C@@H](n2cnc3c(NC4CCCC4)nc(Cl)nc32)[C@H](O)[C@@H]1O returned CHT inh inactive, ANO1 block inactive, ANO1 activ inactive and CHT PAM inactive.
Screening O=C(Nc1ccccc1)c1ccc(S(=O)(=O)N2CCCCC2)cc1 returned CHT inh inactive, ANO1 block inactive, ANO1 activ inactive and CHT PAM inactive.
O=C(Nc1cccnc1)NC1CCCCC1 was read as CHT inh inactive, ANO1 block inactive, ANO1 activ inactive and CHT PAM inactive.
Cc1ccc(C)c(NC(=O)c2cc(C)nc3ccccc23)c1 was read as CHT inh inactive, ANO1 block inactive, ANO1 activ inactive and CHT PAM inactive.
Screening O=C(Nc1ccc(Cl)cc1)P(=O)(O)c1ccccc1 returned ANO1 activ inactive.
For CCCCCCCNC(=O)c1ccc(N2CCC3(CC2)OCCO3)c([N+](=O)[O-])c1 the results were CHT inh inactive, ANO1 block 100*, ANO1 activ inactive and CHT PAM inactive.
Cc1ccc(COCC(CC(C)C)N2CCN(C(=O)c3cccc(C(F)(F)F)c3)CCC2=O)cc1 (centres undefined) was read as CHT inh inactive, ANO1 block inactive, ANO1 activ -17.1* and CHT PAM inactive.
c1nc2n(n1)C1=C(CCCC1)C1(CCCCC1)N2 was read as CHT inh inactive, ANO1 block inactive, ANO1 activ -4.83* and CHT PAM inactive.
NC(=O)c1cc(S(=O)(=O)N2CCCCC2)cs1 was read as CHT inh inactive, ANO1 block inactive, ANO1 activ inactive and CHT PAM inactive.
Screening Cc1ccc(OCCCC(=O)Nc2ccc(S(N)(=O)=O)cc2)cc1 returned CHT inh inactive, ANO1 block inactive, ANO1 activ -5.26* and CHT PAM inactive.
`CC1=NOC(=O)/C1=C\c1ccc(-c2ccc(Cl)cc2Cl)o1` gave ANO1 activ -6.62*.
COc1ccc(NC(=S)NNC(=S)Nc2cccc(C(F)(F)F)c2)cc1 was read as CHT inh inactive, ANO1 block inactive, ANO1 activ -6.72* and CHT PAM inactive.
O=S(=O)(c1ccc(Cl)cc1)N1CCN(S(=O)(=O)N2CCCCCC2)CC1 was read as CHT inh inactive, ANO1 block inactive, ANO1 activ inactive and CHT PAM inactive.
`COc1ccccc1NC(=O)COC(=O)c1ccc2ccccc2n1` gave ANO1 activ inactive.
Screening COc1ccc(S(=O)(=O)N2CCN(c3nc(C)cc(C)n3)CC2)cc1 returned CHT inh inactive, ANO1 block inactive, ANO1 activ inactive and CHT PAM inactive.
Screening O=C(O)C1CCCCC1C(=O)Nc1cc(C(F)(F)F)ccc1Cl (centres undefined) returned CHT inh inactive, ANO1 block inactive, ANO1 activ inactive and CHT PAM inactive.
For CC(=O)NS(=O)(=O)c1ccc(NC(=O)CSc2ccc(C)cc2)cc1 the results were CHT inh inactive, ANO1 block inactive, ANO1 activ inactive and CHT PAM inactive.
CN(C)S(=O)(=O)c1ccc(S(=O)(=O)N(Cc2ccco2)Cc2ccccc2Cl)cc1 was read as CHT inh inactive, ANO1 block inactive, ANO1 activ -19.4* and CHT PAM inactive.
`COc1cc(/C=C2/SC(=S)N(Cc3ccccc3)C2=O)cc(Cl)c1O` gave CHT inh inactive, ANO1 block inactive, ANO1 activ inactive and CHT PAM inactive.
Screening O=C1NC(=Nc2ccccc2Cl)S/C1=C\c1cccc([N+](=O)[O-])c1 returned CHT inh inactive, ANO1 block 25*, ANO1 activ inactive and CHT PAM inactive.
Screening Cc1c(-c2ccccc2)oc2c(C(=O)N3CCN(c4ccc([N+](=O)[O-])cc4)CC3)cccc2c1=O returned CHT inh inactive, ANO1 block inactive, ANO1 activ inactive and CHT PAM inactive.
Screening CC(CCc1ccccc1)NC(=O)CCNS(=O)(=O)c1ccccc1C(F)(F)F (centres undefined) returned ANO1 activ inactive.
Screening CCCc1ccc(C(C)NC(=S)NC2CCCCC2)cc1 (centres undefined) returned CHT inh inactive, ANO1 block 100*, ANO1 activ inactive and CHT PAM inactive.
`COc1ccc(/C=N/N=C2/CC(C)(C)Cc3n[nH]c(=O)cc32)cc1` gave CHT inh inactive, ANO1 block inactive, ANO1 activ -9.11* and CHT PAM inactive.
`O=C(CSc1nnc(-c2ccccc2)c2ccccc12)NCC1CCCO1` (centres undefined) gave CHT inh inactive, ANO1 block inactive, ANO1 activ -6.82* and CHT PAM inactive.
Screening Cc1cc(/C=N/NC(=O)c2cc3ccccc3o2)c(C)n1C returned CHT inh inactive, ANO1 block inactive, ANO1 activ inactive and CHT PAM inactive.
`COc1cc(C(=O)Nc2nc(-c3ccc(F)cc3)cs2)ccc1OCC(=O)N1CCOCC1` gave CHT inh inactive, ANO1 block 25*, ANO1 activ inactive and CHT PAM inactive.
